# In the library only some 5.9% were active in any assay of this set; here they are far more common.
# VP16 counter – inhibits Gal4-VP16 luciferase reporter, ROR gamma counter-screen. Drosophila S2 Gal4-VP16 UAS-luciferase, luminescence, 20 h. AID 2546. 310,000 compounds, 3.5% hits. Potency, µM (doses to about 53.6 µM), usual class: inhibitors;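 note: Gal4-VP16 expression switched on by copper sulfate through the metallothionein promoter; nearly all actives have a fitted effect of over 50% in size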
# FBPA coupling cs – inhibits coupling enzyme system, counter-screen for aldolase hits; 290,000 compounds, 0.67% hits; AID 2472; activity change, negative = inhibition, % at 58.2 µM, hits read low; coupling enzyme system counterscreen, AmpLite Red fluorescence; in the data active = activity change below about -30%
#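 Counterscreen of the coupled detection system alone, without aldolase: glyceraldehyde-3-phosphate coupling enzymes plus AmpLite Red readout. Compounds at 57.5 uM final, 10 min RT preincubation, 20 min RT reaction, fluorescence 525/598 nm.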
# RORg inh – inhibitors of mouse ROR gamma transcriptional activity | P51450 | Drosophila S2 Gal4-RORgamma UAS-luciferase reporter, 20 h | Potency, µM (series often up to 53.6 µM), most hits filed as inhibitors | 310,000 compounds, 5.4% hits; note: nearly all actives have a fitted effect of over 60% in size
# Target sequence (P51450 whole entry, looked up, the tested form may be a part): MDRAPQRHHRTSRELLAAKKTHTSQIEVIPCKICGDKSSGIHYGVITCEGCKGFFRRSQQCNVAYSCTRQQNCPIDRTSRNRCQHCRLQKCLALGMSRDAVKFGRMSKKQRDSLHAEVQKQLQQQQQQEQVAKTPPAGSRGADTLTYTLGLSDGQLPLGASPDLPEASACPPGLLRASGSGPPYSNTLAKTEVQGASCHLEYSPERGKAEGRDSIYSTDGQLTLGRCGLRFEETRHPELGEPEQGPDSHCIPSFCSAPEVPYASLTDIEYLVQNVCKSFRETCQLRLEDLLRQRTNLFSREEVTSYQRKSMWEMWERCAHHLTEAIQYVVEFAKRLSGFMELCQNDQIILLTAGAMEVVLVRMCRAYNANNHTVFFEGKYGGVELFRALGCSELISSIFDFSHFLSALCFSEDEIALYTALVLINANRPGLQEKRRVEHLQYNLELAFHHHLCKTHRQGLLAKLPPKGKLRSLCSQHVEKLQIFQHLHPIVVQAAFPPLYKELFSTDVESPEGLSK
#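 In this cell-based reporter format, copper sulfate (700 uM final) drives Gal4–ROR gamma fusion expression from a metallothionein promoter in Drosophila Schneider cells; compounds preincubated 1 hr, reporter read after 20 hr at ambient temperature.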
# TrxR1 substrate – substrates of rat thioredoxin reductase 1 | O89049 | purified TrxR1 substrate turnover, NADPH consumption readout | Potency, µM (doses to about 114 µM) | 390,000 compounds, 0.01% hits; note: nearly all actives have a fitted effect of over 50% in size
#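 Rat TrxR1, dispensed at 90 nM, was prereduced with 400 uM NADPH (final) for 5 min at ~22 deg C, then incubated with compound 15 min before 400 uM selenite. A first-read NADPH fluorescence drop versus no-compound background flagged substrates.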
# GALK inhibitor – galactokinase (human) inhibition; P51570; Purified GALK, Kinase-Glo residual ATP luminescence; Potency, µM (doses to about 57.5 µM), usual class: inhibitors; 270,000 compounds, 0.007% hits; AID 1868
#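 The enzyme phosphorylates galactose (100 uM) using ATP (35 uM); inhibition is detected as higher residual ATP, quantified by bioluminescence after 1 h reaction at room temperature, pH 8.0.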
# rTrxR1 inhibitor – inhibitors of rat thioredoxin reductase 1; Potency, µM (titrated, usually from 114 µM), hits mostly inhibitors; 390,000 compounds, 1% hits; recombinant rTrxR1, NADPH fluorescence consumption, selenite substrate; O89049; note: nearly all actives have a fitted effect of over 65% in size
#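 Rat TrxR1 (90 nM in the dispensed reagent) was pre-reduced with 400 uM NADPH for 5 min at room temperature, then incubated with compound for 15 min. After 400 uM selenite was added, NADPH fluorescence (Ex 340/Em 450 nm) was followed for 8 min.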
# Hits are given with their value; . = inactive; ? = inconclusive; / = not tested or not shown; [ ] = remark or other dose. Unless noted, calls come from the whole dose curve; as a rule, active = well fitted curve in the direction sought with a large enough effect; inconclusive = small, poorly fitted or top-dose-only effect, or another doubt; inactive = no such curve, though single readings can be large; an effect the other way counts as inactive or inconclusive.
SMILES,VP16 counter,FBPA coupling cs,RORg inh,TrxR1 substrate,GALK inhibitor,rTrxR1 inhibitor
CC(C)(C)NC(=O)C(c1ccc(Cl)cc1)N(Cc1ccco1)C(=O)CCl (stereo not drawn),.,.,.,.,.,13µM
C=CCN(C(=O)CN1CCCCC1)c1nc(-c2ccccc2)cs1,.,.,.,.,.,?
N#Cc1c(N(CCO)CCO)nc(N)c2c(N)nc3c(c12)CC(=O)N3Cc1cccs1,.,-31,.,.,.,.
CCN(CC)c1ccc(NC(=O)c2cc(S(=O)(=O)N3CCc4ccccc43)cn2C)c(C)c1,/,/,/,.[11.4 µM],/,.
CCCn1c(SC(C(=O)Nc2cc(C)ccc2OC)c2ccccc2)nc2ccccc2c1=O (stereo not drawn),?,.,20µM,.,.,.
Cc1cc(N2CCC(C)CC2)nc(SCC(=O)c2ccccc2)n1,.,.,?,.,.,.
COc1ccc(C(=O)N/N=C/c2ccc(N3CCOCC3)s2)cc1OC,/,/,/,.,/,.
Cc1cc(C(=O)N/N=C/c2ccc(O)c(O)c2O)c(C)n1-c1ccccc1,.,-33,?,.,.,.
Fc1ccc2nc(Nc3nc4c(F)cc(F)cc4s3)sc2c1,6.3µM,.,8.9µM,.,.,.
O=C(NNC1=Nc2ccccc2SC1)c1ccc(F)cc1,3.5µM,.,?,.,.,.
Cc1cc2ccccc2n1CCNC(=O)c1cccs1,14µM,.,13µM,.,.,.
Cc1cccc2nc(CSc3ccc(Cl)cc3)cn12,?,.,7.9µM,.,.,.
CCCCNC(=S)N(C)/N=C/c1sc(N2CCCCC2)nc1-c1cccs1,.,.,11µM,/,.,/
CC(C)(C)N1NC2(CCCCC2)NC1=S,.,.,.,.,.,.
CSCCC(NC(=O)COc1ccccc1)C(=O)OCc1ccc([N+](=O)[O-])cc1 (stereo not drawn),/,/,/,.,/,.
CCC1CO/C(=C(\C(Cl)=C(Cl)Cl)[N+](=O)[O-])N1 (stereo not drawn),.,.,.,.,.,16µM
COc1cc(OC)cc(C(=O)N/N=C/c2ccc(OC)c(COc3ccc(F)cc3)c2)c1,?,.,4µM,.,.,.
COc1ccccc1NC(=O)N1CCCC1C(=O)NCc1ccc(F)cc1 (stereo not drawn),.,.,.,.,.,.
O=C(Nc1c[nH]c2c(Cl)cccc2c1=O)N1CCN(c2ccccn2)CC1,.,.,?,.,.,.
CC(=NNC(=S)Nc1ccc(C)cc1)c1ccccn1,/,/,/,.,/,?
CCOc1ccccc1NC(=O)C1CCCN(S(C)(=O)=O)C1 (stereo not drawn),.,.,.,.,.,.
Nc1ncc(Br)cc1S(=O)(=O)Nc1cc(C(F)(F)F)cc(C(F)(F)F)c1,22µM,/,.,.,.,.
Cn1c(=O)c(C(=O)NCc2ccccc2Cl)c(O)c2ccccc21,.,.,.[1.91 µM],.,.,.
O=C(Nc1ccc(N2CCOCC2)c(Cl)c1)c1ccc(Br)o1,.,-32,?,.,.,.
S=c1[nH]c2ccccc2n1Cc1ccccc1,7.08µM,.,?,.,.,.
SMILES,VP16 counter,FBPA coupling cs,RORg inh,TrxR1 substrate,GALK inhibitor,rTrxR1 inhibitor
Cc1c(C(=O)N(C)CCn2ccnc2C)oc2c(F)cccc12,.,.,.,.,.,.
CCOc1cc(CNc2ccc(O)cc2)cc(Br)c1OCc1ccccc1F,.,-55.5,?,.,.,?
NCCSc1nc2ccccc2s1,/,/,/,.,/,.
CCOC(=O)C1=C(c2ccc(OC)cc2)OC(N)=C(C#N)C1c1cccnc1 (stereo not drawn),?,.,.,.,.,79µM
Cc1ccc(N=Cc2c(C)[nH]n(-c3nc4ccccc4[nH]3)c2=O)cc1,11µM,.,2.8µM,.,.,.
CN1C(=O)c2ccc(NC(=S)NC(=O)C(C)(C)C)cc2C1=O,?,.,?,.,.,?

# Bioassay records from PubChem BioAssay.
